From PubChem BioAssay
A selection: hits, their analogues and other compounds. The true share with any hit is near 19%.
HT1080NT lethal = kills 2HG-producing HT-1080-NT fibrosarcoma cells | HT-1080-NT fibrosarcoma viability, CellTiter-Glo ATP luminescence, 48 h | Potency, µM (doses to about 46.1 µM), for the others: top-dose activity, negative = less viability, most hits filed as cytotoxic | hit rate 1.6% among 360,000;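 note: NT is the 2HG producing partner of a matched IDH1 knockdown line; 0% = DMSO-treated cells and -100% = media-only wells without cells; nearly all actives have a fitted effect of over 55% in size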
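Compounds were tested in concentration-response format on HT-1080-NT cells for 48 hours at 37 degrees C. Cell viability came from CellTiter-Glo luminescence; curves were classified by r2, response magnitude and activity.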
HT1080 IDH1KD tx = HT-1080 IDH1 knockdown cell toxicity (counter line); HT-1080 IDH1 knockdown viability, ATP luminescence, 48 h; hit rate 2% among 360,000; Potency, µM (top dose mostly 46.1 µM), without a hit: at the highest dose activity, negative = toxicity, actives largely listed as cytotoxic;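 note: 0% = DMSO wells and -100% = cell-free medium wells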
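Knockdown cells (IDH1KD HT-1080) received compounds 2 h after plating at 750 cells/well and were kept 48 h at 37 °C in 5% FBS RPMI. A CellTiter-Glo luminescence read gave % activity for curve fitting.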
TDP1 cell noCPT = qHTS for Inhibitors of human tyrosyl-DNA phosphodiesterase 1 (TDP1): qHTS in cells in absence of CPT. Potency, µM (highest dose often 46.2 µM), for inactives: at the highest dose activity change, negative = growth inhibition, usual class: inhibitors. DT40 Tdp1-/- hTDP1 cells, no CPT, ATP luminescence, 48 h. hit rate 15% among 420,000; note: nearly all actives have a fitted effect of over 55% in size
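Growth kinetics read by CellTiter-Glo luminescence after ≥48 hr at 37 °C. Cells: DT40 Tdp1-/- stably carrying human TDP1, 400 per well, compound exposure in the absence of CPT (DMSO vehicle).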
KB-V1 cytotox = kills drug-selected multidrug resistant KB-V1 cells; AID 1347076; Potency, µM (doses to about 46.1 µM), most hits filed as cytotoxic; hit rate 3.4% among 400,000; KB-V1 MDR cells viability, CellTiter-Glo, 72 h; note: nearly all actives have a fitted effect of over 60% in size
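Drug-selected KB-V1 cells, grown in DMEM lacking phenol red with 10% FBS, receive compound titrations; after three days at 37 degrees C, surviving cell ATP is quantified by CellTiter-Glo luminescence and responses normalized and curve-fitted.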
TDP1 cell CPT = growth inhibition of DT40 Tdp1-/-;hTDP1 cells with camptothecin (screen for TDP1 inhibitors); chicken DT40 Tdp1-/-;hTDP1 cells + 20 nM CPT, ATP luminescence, 48 h; Potency, µM (highest dose often 46.2 µM), inactives show top-dose activity change, negative = growth inhibition, hits mostly inhibitors; hit rate 12% among 420,000; AID 686979; note: nearly all actives have a fitted effect of over 55% in size
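Cell growth measured by CellTiter-Glo luminescence after a minimum 48 h, 37 C compound exposure with 20 nM CPT in Tdp1-knockout DT40 cells stably expressing hTDP1, seeded 400/well; qHTS titration format.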
KB-3-1 cytotox = kills parental KB-3-1 adenocarcinoma cells; KB-3-1 viability, CellTiter-Glo ATP luminescence, 72 h; Potency, µM (highest dose often 46.1 µM), most hits filed as cytotoxic; hit rate 1.4% among 400,000; note: nearly all actives have a fitted effect of over 60% in size
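Cytotoxicity measured as CellTiter-Glo luminescence after 72 h at 37 C. Compound titrations were pinned onto drug-naive KB-3-1 parental adenocarcinoma cells grown in DMEM with 10% FBS, and normalized data fitted to concentration-response curves.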
Numbers without * were called inactive; i = inactive; ? = inconclusive; . = no result shown. Calls come from the whole dose curve; as a rule, active = well fitted curve in the direction sought with a large enough effect; inconclusive = small, poorly fitted or top-dose-only effect, or another doubt; inactive = no such curve, though single readings can be large; an effect the other way counts as inactive or inconclusive. Unless noted, % is set by controls: 0 for no effect and ±100 for the full control effect; potency is the fitted concentration of half-maximal effect.

SMILES | HT1080NT lethal | HT1080 IDH1KD tx | TDP1 cell noCPT | KB-V1 cytotox | TDP1 cell CPT | KB-3-1 cytotox
CCCC1=[N+](CC(C)=O)CCn2c(C)ccc21 | 1% | -4% | 2.3µM* | i | 3.3µM* | i
Cc1ccc2ccc3cccnc3c2n1 | -5% | -19% | 1µM* | ? | 0.92µM* | 12µM*
COC(=O)c1sccc1NC(=S)N1CCCCC1 | -5% | -1% | -12% | i | 5% | i
O=C(Nc1cc(Cl)cc(Cl)c1)C1CCC(=O)N1Cc1ccccc1Cl (centres undefined) | -19% | -21% | ? | ? | 23µM* | ?
Cc1ccsc1/C=N\NC(=O)Cn1nnc2ccccc21 | -21% | ? | 18µM* | ? | ? | ?
Cc1ccc(-c2nnc(SCc3ccc(C#N)cc3)n2Cc2ccco2)cc1 | -1% | -21% | ? | i | 26µM* | i
O=C(c1ccc(CSc2nc3ccncc3[nH]2)cc1)N1CCCCCC1 | ? | ? | ? | i | ? | ?
COc1ccc(/C=C/C(=O)c2ccccc2)c(OC)c1 | ? | ? | -19% | ? | -22% | i
CC(C)Oc1cc(F)ccc1-c1cc(C(=O)Nc2ccc(C(C)C)cc2)[nH]n1 | -23% | -25% | 15µM* | i | 18µM* | i
CC(C)CN(C(=O)COC(=O)c1c(Cl)ccc(Cl)c1Cl)C1CCS(=O)(=O)C1 (centres undefined) | -2% | -4% | ? | i | -8% | i
CC(C)C(=O)Nc1ccc(C(=O)N/N=C/c2cc(Br)cc(Br)c2O)cc1 | ? | ? | 13µM* | ? | 7.3µM* | ?
Cc1nc2ccccc2c(=O)n1NC(=O)c1ccco1 | 13% | 20% | -5% | i | 0% | i
COc1cc(SC#N)ccc1N=Cc1c(C)[nH]n(-c2ccc(C)cc2C)c1=O | 1% | -12% | 15µM* | i | 21µM* | i
CCCCC1CC2=C(C(=O)OC(C)(C)O2)C(c2ccc(Cl)cc2)O1 (centres undefined) | -26% | -21% | ? | i | ? | i
COc1ccc(NC(=O)c2ccc3c(=O)n4nc(Nc5cccc(Cl)c5C)sc4nc3c2)cc1 | . | . | 3.3µM* | ? | 2.9µM* | i
CCOC(=O)C1CCCCN1Cc1ccc(-c2ccccc2)cc1 (centres undefined) | -1% | 3% | ? | i | ? | i
Cc1cc(C)n(-c2ccc(C(=O)OCC(=O)N3CCN(c4ccccc4)CC3)cc2)n1 | 8% | 10% | ? | i | -28% | i
CC(C)CN(CCNC(=O)CCN1N=C(c2ccccc2)CCC1=O)CC(C)C | . | . | -20% | . | -25% | .
O=C(c1ccccc1F)N1CCN(S(=O)(=O)c2ccc3c(c2)OCCO3)CC1 | 0% | 1% | ? | i | 12µM* | i
CCN(c1ccc(OC)cc1)S(=O)(=O)c1cc(-c2cc(C)no2)ccc1C(C)C | -7% | -14% | 21µM* | ? | ? | ?
COCCn1c(=S)[nH]c2cc(C(=O)N3CCN(c4cccc(Cl)c4)CC3)ccc2c1=O | -7% | -10% | 4.1µM* | i | 21µM* | i
Cc1cccc(-c2ccc3c(c2)C2CC3CCN2)c1 (centres undefined) | -15% | -4% | 15µM* | i | 21µM* | i
O=c1c2ccccc2nc(COc2ccccc2)n1/N=C/c1cn[nH]c1-c1ccccc1 | -24% | -27% | 16µM* | 21µM* | 21µM* | i
C[C@@H](NC(=O)c1nc[nH]c1C(=O)NCc1ccc(CNC(=O)OC(C)(C)C)cc1)c1ccccc1 | -24% | -23% | 23µM* | i | ? | ?
Cc1ccc(OCC(=O)N/N=C/c2cccc3cccnc23)cc1 | -22% | ? | 26µM* | i | 23µM* | i
SMILES | HT1080NT lethal | HT1080 IDH1KD tx | TDP1 cell noCPT | KB-V1 cytotox | TDP1 cell CPT | KB-3-1 cytotox
COc1ccc(/C=N/NC(=O)Cn2nc([N+](=O)[O-])cc2C)c(OC)c1OC | -3% | -1% | -20% | i | 0% | i
CCOC(=O)COc1ccccc1/C=C\[N+](=O)[O-] | 8.2µM* | 2.9µM* | 1.6µM* | 15µM* | 2.6µM* | 9.2µM*
NC(N)=NC(N)=Nc1cccc(Cl)c1 | 8% | -1% | 21µM* | i | ? | i
CCc1ccn2cc(-c3ccc4c(c3)OCO4)nc2c1 | 12µM* | 13µM* | ? | ? | 6% | ?
Cc1ccc(C(=O)O)cc1NC(=S)NC(=O)c1ccc([N+](=O)[O-])c(C)c1 | -7% | -7% | 3% | i | 1% | i
CSCc1ccc(C(=O)OCc2nc3ccccc3s2)o1 | -5% | -4% | -2% | ? | ? | i
CCN(CC)c1ccc(NC(=O)C(C)C)cc1 | 17% | 17% | 20% | i | -25% | i
CCOc1ccc(C(=O)NC(=S)N(Cc2ccccc2)Cc2ccccc2)cc1 | ? | ? | ? | i | 21µM* | i
OCCC1CN(Cc2cccn2-c2nccs2)CCN1Cc1ccccc1 (centres undefined) | 3% | 10% | -6% | i | -26% | i
Cc1ccc(-n2ccnc(NCc3ccccc3)c2=O)cc1C | . | . | ? | i | ? | ?
CCCc1ccc(C(=O)NNC(=O)c2ccc(Cl)cc2)cc1 | -3% | 7% | -10% | i | 4% | i
O=[N+]([O-])c1ccc(NC(=S)NCc2ccc(F)cc2)cc1 | ? | 23µM* | 15µM* | ? | ? | ?
CCN(CC)c1ccc(-n2c(C)c(C(C)=O)c(C(C)=O)c2C)cc1 | -8% | -6% | 10µM* | 18µM* | 23µM* | ?
Cc1ccccc1OCC(=O)Nc1ccc2nc(SCCOc3ccccc3)sc2c1 | . | . | -7% | ? | -17% | i
CC(=O)c1ccc(N2CCN(C(=O)c3cc4cc5cc(C)ccc5nc4s3)CC2)cc1 | . | . | 19% | i | -3% | i
